Shown are actives, neighbours in structure and some others; about 28% of the full set was active somewhere.
CYP2C19 act: human CYP2C19 activators, primary screen, biochemical, luminescence; recombinant CYP2C19, luciferin-H EGE luminescence; hits give high values; 0 = fully inhibited enzyme, 1 = untreated enzyme; AID 1025, 2008; 96,000 tested, under 10 active; activation factor at 5 µM; Cytochrome P450 2C19 (Homo sapiens), P33261;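 active = activation factor of at least 2 at 5 µM in the primary screen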
PLK1 inh: human PLK1 kinase inhibitors, primary screen, biochemical, TR-FRET | recombinant PLK1 kinase, TR-FRET peptide phosphorylation | inhibition, % at 10 µM | 97,000 compounds, 0.53% hits | AID 619, 2007;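 active = inhibition of 50% or more in the single-concentration screen; inactive = inhibition below 50%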
Target sequence (P53350 whole entry, looked up): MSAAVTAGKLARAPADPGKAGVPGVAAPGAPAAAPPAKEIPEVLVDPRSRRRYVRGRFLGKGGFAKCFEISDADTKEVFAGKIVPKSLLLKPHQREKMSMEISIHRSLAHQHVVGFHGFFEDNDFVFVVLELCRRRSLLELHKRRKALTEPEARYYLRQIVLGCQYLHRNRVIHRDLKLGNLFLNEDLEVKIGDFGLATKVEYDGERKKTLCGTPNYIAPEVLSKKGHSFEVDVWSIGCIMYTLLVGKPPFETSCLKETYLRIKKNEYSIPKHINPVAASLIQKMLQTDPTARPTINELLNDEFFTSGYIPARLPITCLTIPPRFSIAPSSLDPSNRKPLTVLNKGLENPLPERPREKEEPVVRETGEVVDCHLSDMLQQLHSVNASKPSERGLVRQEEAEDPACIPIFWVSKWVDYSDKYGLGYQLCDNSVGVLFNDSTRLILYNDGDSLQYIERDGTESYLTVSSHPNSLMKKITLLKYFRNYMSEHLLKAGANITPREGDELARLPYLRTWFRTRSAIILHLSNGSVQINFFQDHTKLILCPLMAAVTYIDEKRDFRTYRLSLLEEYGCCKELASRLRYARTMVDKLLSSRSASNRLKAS
CYP2C19 inh: blockers of cytochrome P450 2C19 activity – biochemical, luminescence, ADME assay, primary screen; P33261; CYP2C19 Supersomes, luciferin-H EGE luminescence, 30 min; inhibition, % at 5 µM; 96,000 compounds, 21% hits; AID 778, 2007;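 active = CYP2C19 inhibition above a set limit at 5 µM in the primary screen, cut at about 50% in these data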
CYP2C9 inh: blockers of cytochrome P450 2C9 activity – biochemical, luminescence, ADME assay, primary screen; CYP2C9 Supersomes, luciferin-H conversion; inhibition, % at 5 µM; 96,000 compounds, 20% hits;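 active = blocking of liver enzyme CYP2C9 beyond about 50% at 5 µM, limit read from the data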
PLK1 PBD inh: Plk1 polo box domain binding inhibitors, primary screen, biochemical, fluorescence polarization; Serine/threonine-protein kinase PLK1 (Homo sapiens), P53350; Plk1 PBD phosphopeptide binding; inhibition, %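 (tested at about 20 µM)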; 97,000 compounds, 0.13% hits; in the data active = inhibition above about 34%, passing the limit was not always enough
CYP2C9 act: human CYP2C9 activators, primary screen, biochemical, luminescence | Cytochrome P450 2C9 (Homo sapiens), P11712 | recombinant CYP2C9, luciferin-H conversion; hits give high values; factor 1 = untreated enzyme, 0 = blocked | activation factor at 5 µM | 96,000 compounds, 1.4% hits | AID 1024, 2008;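 active = activation factor of 2 or more for CYP2C9 at a 5 µM dose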
Numbers stand for hits; i = inactive; nt = not tested or not shown.

SMILES	CYP2C19 act	PLK1 inh	CYP2C19 inh	CYP2C9 inh	PLK1 PBD inh	CYP2C9 act
CCOC(=O)CSC1=Nc2ccccc2C2=NC(CC(=O)NCc3cccs3)C(=O)N12 (stereo not drawn)	i	i	i	65	i	i
O=C(CSc1nnc(CNC(=O)c2cccs2)o1)NCCc1ccccc1	nt	i	nt	nt	i	nt
O=C(COc1ccccc1Br)NCc1ccccn1	i	i	65	i	i	i
O=C(Cn1cccc1)Nc1ccc(OC(F)(F)F)cc1	i	i	51	i	i	i
COc1cccc(OC)c1-c1nn2c(-c3ccccc3Cl)nnc2s1	i	i	82	i	i	i
CCCCCCC(=O)N(O)C1CC(=O)N(c2ccc(Br)cc2)C1=O (stereo not drawn)	i	i	52	i	i	i
CCCOc1ccc(C(=O)N2CCCc3ccccc32)cc1	i	i	93.1	69.1	i	i
CCC(=O)N1CCc2cc(Br)cc(S(=O)(=O)NCc3ccco3)c21	i	nt	53	i	nt	i
Cc1ccc(N(Cc2cc(=O)[nH]c3ccccc23)C(=O)c2ccco2)cc1	i	i	i	i	i	i
N=c1n(CCN2CCCCC2)c2ccccc2n1CC(O)COc1ccccc1 (stereo not drawn)	i	i	i	i	i	i
Cc1nc([N+](=O)[O-])c(N2CCN(Cc3ccccc3)CC2)n1Cc1ccccc1	i	i	54	57	i	i
COc1ccc(S(=O)(=O)N2CC3CCCN3c3ccc(C(F)(F)F)cc32)cc1 (stereo not drawn)	i	i	73	i	i	i
CCC(=O)Nc1nnc(SCC(=O)N2c3ccccc3CC2C)s1 (stereo not drawn)	nt	i	nt	nt	i	nt
CN(Cc1ccccc1)C(=O)C1CCN(Cc2ccc(F)cc2)CC1	i	nt	i	i	nt	i
O=C(Cn1cnc2ccccc2c1=O)Nc1cccc(-c2nnc3n2CCCCC3)c1	i	i	56.6	i	i	i
O=C(c1cc2ccccc2oc1=O)N(Cc1ccco1)C1CCS(=O)(=O)C1 (stereo not drawn)	i	i	i	i	i	i
CCOC(=O)c1c(N)sc2c1CCC1C(=O)N(C3CCCCC3)C(=O)C21 (stereo not drawn)	i	i	90.6	90.0	i	i
Oc1ccc(C=Nc2ccc3ncccc3c2)c(O)c1	i	i	56	i	i	i
c1cncc(-c2nnc3sc(-c4ccco4)nn23)c1	i	i	i	i	i	i
CN1C(=O)C(O)(CC(=O)c2cccc(-n3cccc3)c2)c2ccccc21 (stereo not drawn)	i	i	i	i	i	i
O=C(CC(=O)NCc1cccnc1)NCc1cccnc1	i	i	i	i	i	i
Cc1cc2ccccc2n1CCNC(=O)Cc1cccc2ccccc12	i	i	i	i	i	i
Cc1nc2ccccc2c(=O)n1NC(=O)Nc1ccccc1	i	i	i	i	i	i
COCC(=O)NC(c1ccccc1)c1ccccc1	i	i	i	i	i	i
CCOc1ccc(NC(=O)Cn2nnc(-c3ccccc3F)n2)cc1	i	i	i	i	i	i
Cc1ccccc1N(CC(=O)NCCc1ccccc1)C(=O)c1ccc(N2CCCC2)nc1	i	i	57	95	i	i
Cc1ccc2c(c1)c1c(n2CC2COC(C)(C)O2)C(=O)CCC1 (stereo not drawn)	i	i	76	73	i	i
N#Cc1c(NC(=O)c2ccc(Cn3cc(Br)cn3)o2)sc2c1CCCCC2	i	i	i	i	i	i
COC(=O)C1=C(N)Oc2cc(C)n(Cc3ccccc3)c(=O)c2C1c1ccccc1 (stereo not drawn)	i	i	i	74.8	i	i
